TGFb inhibitor – qHTS for Inhibitors of TGF-b. HepG2 CAGA-GFP TGF-b/SMAD3 reporter, GFP fluorescence, 18 h; TGF-beta stimulated, 500 pg/mL final. Potency, µM (doses to about 46.1 µM), for the others: at the highest dose activity, negative = inhibition, most hits filed as inhibitors. hit rate 1.2% among 410,000; note: % is set by controls: 0 for no effect and ±100 for the full control effect; nearly all actives have a fitted effect of over 65% in size
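Per well, imaged GFP fluorescence of HEPG2 CAGA-GFP cells gives the signal; cells get compound, then TGF-beta (500 pg/mL final), 18 h at 37 degrees C; %Activity versus -TGF-beta and +DMSO controls.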
ATXN viability – Viability Counterscreen for Primary qHTS for Inhibitors of ATXN expression | S2 cells (HEK-293 line with an ATXN2-luciferase reporter) viability, CellTiter-Fluor protease fluorescence, 24 h | Potency, µM (doses to about 56.7 µM), hits mostly cytotoxic | hit rate 0.49% among 400,000; note: nearly all actives have a fitted effect of over 40% in size
HepG2 viability – qHTS for Inhibitors of TGF-b: Cytotox Counterscreen | HepG2 CAGA-GFP viability, ATP luminescence, 18 h | Potency, µM (series often up to 46.1 µM), for inactives: top-dose activity change, negative = cytotoxicity, actives largely listed as cytotoxic | hit rate 0.76% among 410,000 | AID 588856, 2011
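CellTiter-Glo luminescence gave cytotoxicity after 18 hours at 37 degrees C. The cells were HepG2 CAGA-GFP in 1% FBS DMEM, stimulated with 500 pg/mL TGF-beta after compound addition. %Activity was normalised to no-cell wells (complete cell-killing) and DMSO (no toxicity), and curves were fitted and classified.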
ATXN2 expr inh – Primary qHTS for Inhibitors of ATXN expression; HEK-293 ATXN2-luciferase reporter, luminescence, 24 h; Potency, µM (doses to about 57 µM), inactives show at the top dose activity change, negative = inhibition, most hits filed as inhibitors; hit rate 0.72% among 360,000; note: % is set by controls: 0 for no effect and ±100 for the full control effect; nearly all actives have a fitted effect of over 55% in size
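qHTS (up to 57 uM final) was run with 24 h compound exposure of reporter cells at 37 °C. Each well was multiplexed: SteadyGlo luminescence measured ATXN2-luciferase expression after a fluorogenic Gly-Phe-AFC viability readout (25 uM final).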
* = called active by the depositor; [ ] = remark or other dose. Compounds with a hit are over-represented: about 2.3% of the library has one in this group of screens. Calls come from the whole dose curve; as a rule, active = well fitted curve in the direction sought with a large enough effect; inconclusive = small, poorly fitted or top-dose-only effect, or another doubt; inactive = no such curve, though single readings can be large; an effect the other way counts as inactive or inconclusive. Potency is the fitted concentration of half-maximal effect.

Screening Cc1ccccc1-c1cccc(CN2CCc3nnc(C(NS(C)(=O)=O)C(C)C)n3CC2)c1 (centres undefined) returned ATXN viability inactive.
Screening CCN(CC)/[N+]([O-])=N/OCOC(=O)C(C)c1ccc2cc(OC(C)=O)ccc2c1 (centres undefined) returned TGFb inhibitor 4% and HepG2 viability -1%.
For COc1cc(CN2CCCC(n3cc(C(=O)N4CCCCC4)nn3)C2)cc(OC)c1 (centres undefined) the results were ATXN viability inactive.
Screening Cn1cc(C2=C(c3c4n(c5ccccc35)CCC(CN)C4)C(=O)NC2=O)c2ccccc21 (centres undefined) returned ATXN2 expr inh 24µM*.
`Cc1cc(C)cc(-n2c3ccc(NC(=O)Cc4cccc5ccccc45)cc3c(=O)n2C)c1` gave TGFb inhibitor inconclusive, ATXN viability 0.56µM*, HepG2 viability -11% and ATXN2 expr inh -27%.
CSc1ccc(CN2CCC(CO)(Cc3ccc(Cl)cc3)CC2)cc1 was read as TGFb inhibitor 22µM*, ATXN viability inconclusive, HepG2 viability -156% and ATXN2 expr inh inconclusive.
For CN(C)c1ccc(/C=C2\C=Cc3ccccc32)cc1[N+](=O)[O-] the results were TGFb inhibitor -5% and HepG2 viability -18%.
`O=c1c(-c2ccccc2)c1-c1ccccc1` gave ATXN viability 8.9µM* and ATXN2 expr inh 8.9µM*.
Cc1ccc([C@H]2Nc3ccc(S(=O)(=O)Nc4cccc(Cl)c4C)cc3[C@H]3C=CC[C@H]32)cc1 was read as TGFb inhibitor -21% and HepG2 viability -34%.
`CC(C)C(=O)NCC(c1ccc2c(c1)OCO2)N1CCN(c2ccccc2F)CC1` (centres undefined) gave TGFb inhibitor -1%, ATXN viability inactive, HepG2 viability -25% and ATXN2 expr inh 4%.
`Nc1ncnc2c1nc(Cl)n2[C@@H]1O[C@H](CO)[C@@H](O)[C@@H]1O` gave TGFb inhibitor inconclusive, HepG2 viability -92% and ATXN2 expr inh inconclusive.
`Cc1ccc(C(=O)NCCN2C3=NC[C@@H](Cc4ccccc4)N3C[C@H]2Cc2ccc(O)cc2)cc1Br` gave TGFb inhibitor 16µM*, ATXN viability inconclusive, HepG2 viability 11µM* and ATXN2 expr inh 25µM*.
For Cc1ccc2c(CNCCc3ccc(Cl)cc3)c(C(=O)O)n(Cc3ccc(F)cc3)c2c1 the results were TGFb inhibitor inconclusive, ATXN viability inconclusive, HepG2 viability -33% and ATXN2 expr inh 9%.
O=C(N/N=C/c1ccc([N+](=O)[O-])o1)c1cc(-c2ccc(-c3ccccc3)cc2)nc2ccccc12 was read as TGFb inhibitor -14%, ATXN viability inconclusive, HepG2 viability -8% and ATXN2 expr inh inconclusive.
COc1ccc(NC(=O)N(C)[C@H]2C[C@H]3c4[nH]c5ccc(-c6ccc7c(c6)OCO7)cc5c4CCN3C[C@H]2[C@H](C)O)cc1 was read as TGFb inhibitor inconclusive, ATXN viability 20µM*, HepG2 viability -83% and ATXN2 expr inh 16µM*.
For COc1ccc(CC(N)c2csc(Nc3ccc(C(=O)c4ccccc4)cc3)n2)cc1 (centres undefined) the results were TGFb inhibitor inconclusive, ATXN viability inconclusive, HepG2 viability -112% and ATXN2 expr inh 35µM*.
Screening COc1ccccc1Nc1c2c(nc3ccc(NC(=O)/C=C/c4cccc(OC)c4OC)cc13)CCCC2 returned TGFb inhibitor inconclusive and HepG2 viability -75%.
For CCc1sc(C(=O)Nc2nc(-c3ccccn3)cs2)cc1C the results were TGFb inhibitor -16%, ATXN viability inactive, HepG2 viability -2% and ATXN2 expr inh 25µM*.
For Cc1cc(-n2c(C)cc(C(=O)CCl)c2C)no1 the results were TGFb inhibitor 8.9µM*, ATXN viability inconclusive, HepG2 viability 11µM* and ATXN2 expr inh 15%[11.3 µM].
Screening COC(=O)c1ccc([C@H]2Nc3ccc(S(=O)(=O)Nc4cccc(C)c4)cc3[C@H]3C=CC[C@H]32)cc1 returned TGFb inhibitor 6.3µM*, ATXN viability inconclusive, HepG2 viability -23% and ATXN2 expr inh -21%.
`CC(C)c1ccc(C(=O)CC2(O)C(=O)N(CCc3ccccc3)c3ccc(Cl)cc32)cc1` (centres undefined) gave TGFb inhibitor 16µM*, ATXN viability inconclusive, HepG2 viability -104% and ATXN2 expr inh inconclusive.

Screens deposited in PubChem BioAssay by National Center for Advancing Translational Sciences (NCATS).
